From article PMC5540273 (PLoS ONE, 2017) come the findings set out here.

Structures are written as SMILES. “And” between values parts separate entries of the source, which are not always exact repeats. Equal entries are not always repeated. Where two headings read alike, the source gives them in different places.

In one assay the test system is PRKCI. The following applies: concentration: 1 μM, replicates: in singlicate, n = 1.
The test system of another assay is PRKCQ. The settings on record: concentration: 1 μM, replicates: in singlicate, n = 1.
The subject of the next assay is PRKD1. The settings on record: concentration: 1 μM, replicates: in singlicate, n = 1.
A further assay concerns PRKD2. The following applies: concentration: 1 μM, replicates: in singlicate, n = 1.
The next assay deals with PRKD3. The following applies: concentration: 1 μM, replicates: in singlicate, n = 1.
A further assay has as its system PRKG1. The settings on record: concentration: 1 μM, replicates: in singlicate, n = 1.
Another assay deals with PRKG2. The following applies: concentration: 1 μM, replicates: in singlicate, n = 1.
For another assay, the system named is T1, PRKR.
T1 construct: gene EIF2AK2
The settings on record: concentration: 1 μM, replicates: in singlicate, n = 1.

The next assay deals with PRKX. The following applies: concentration: 1 μM, replicates: in singlicate; n = 1.
A further assay deals with PRP4. The settings on record: concentration: 1 μM, replicates: in singlicate, n = 1.
A further assay has as its system T2, PYK2.
T2 construct: gene PTK2B
The settings on record: concentration: 1 μM, replicates: in singlicate, n = 1.

Another assay has as its system QSK. The following applies: concentration: 1 μM, replicates: in singlicate; n = 1.
The subject of the next assay is RAF1. The following applies: concentration: 1 μM, replicates: in singlicate, n = 1.
The subject of a further assay is RET. The following applies: concentration: 1 μM, replicates: in singlicate, n = 1.
The next assay relates to RIOK1. The following applies: concentration: 1 μM, replicates: in singlicate, n = 1.
The test system of a further assay is RIOK2. The settings on record: concentration: 1 μM, replicates: in singlicate; n = 1.
The test system of a further assay is RIOK3. The following applies: concentration: 1 μM, replicates: in singlicate, n = 1.
A further assay concerns RIPK1. The settings on record: concentration: 1 μM, replicates: in singlicate, n = 1.
A further assay relates to RIPK2. The settings on record: concentration: 1 μM, replicates: in singlicate, n = 1.
Another assay deals with RIPK4. The following applies: concentration: 1 μM, replicates: in singlicate, n = 1.
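Note: KINOMEscan kinase panel screen.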

As to `Cl.Cl.Cl.Fc1ccc(-c2ncn(C3CCNCC3)c2-c2ccnc(Nc3ccccc3)n2)cc1` [SB-238039], the “%Inh” value is 53% and 34% with PRKCI (1 µM); 20% and 50% in the assay with PRKCQ (1 µM); 96.5% and 91.3% in the assay on PRKD1 (1 µM); 95.3% and 91.8% with PRKD2 (1 µM); 88% and 90.8% in the assay on PRKD3 (1 µM); 3% and 0% with PRKG1 (1 µM). For the same compound, the “%Inh” value in the assay with PRKG2 (1 µM) is 0% and 28%; with PRKR (1 µM), 0% and 3%; in the assay with PRKX, 0%; in the assay on PRP4 (1 µM), 32% and 0%; with PYK2 (1 µM), 0% and 12%; in the assay with QSK, 0%. For the same compound, the “%Inh” value with RAF1 (1 µM) is 18% and 8%; with RET (1 µM), 8% and 20%; in the assay with RIOK1 (1 µM), 11% and 52%; in the assay with RIOK2, 0%; in the assay on RIOK3 (1 µM), 3% and 32%; in the assay on RIPK1 (1 µM) it was 35% and 0%. In addition, the “%Inh” value with RIPK2 (1 µM) is 76% and 65%; in the assay with RIPK4 (1 µM) it was 13% and 42%.
For the compound `Cn1cc(-c2ccc3c(c2)CCN3C(=O)Cc2ccccc2Cl)c2c(N)ncnc21` [GSK2608885], the “%Inh” value with PRKCI was 10%; in the assay on PRKCQ, 83%; with PRKD1, 0%; in the assay on PRKD2 it was 47%; in the assay on PRKD3, 54%; with PRKG1 it was 0%. The “%Inh” value with PRKG2 came out at 0%; in the assay with PRKR it was 0%; in the assay on PRKX, 19%; in the assay on PRP4, 8%; in the assay with PYK2, 38%; with QSK it was 23%. The “%Inh” value in the assay on RAF1 is recorded as 94.9%; with RET, 99.9%; in the assay with RIOK1, 23%; in the assay on RIOK2, 0%; with RIOK3, 21%; with RIPK1, 0%. For the same compound, the “%Inh” value amounted to 99.4% in the assay on RIPK2 and 0% in the assay on RIPK4.
Consider `CC(=O)Nc1ccc(COc2ccc(Nc3ccnc4cc(-c5ccccn5)ccc34)cc2)cc1.Cl` [GW440148], for which the “%Inh” value is given as 15% in the assay with PRKCI; 0% with PRKCQ; 18% with PRKD1; 14% in the assay with PRKD2; 0% in the assay on PRKD3; 0% with PRKG1. Further, the “%Inh” value with PRKG2 turned out to be 8%; with PRKR, 27%; with PRKX it was 12%; in the assay with PRP4, 27%; in the assay on PYK2, 0%; in the assay on QSK, 0%. The “%Inh” value in the assay on RAF1 was determined as 5%; in the assay with RET it was 2%; in the assay with RIOK1 it was 13%; with RIOK2, 0%; in the assay on RIOK3 it was 35%; in the assay with RIPK1, 22%. Further, the “%Inh” value with RIPK2 is reported as 93.2%; with RIPK4, 19%.
Take `Nc1nc(-c2ccc3c(N)n[nH]c3c2)cc(N2CCCC2)n1` [GSK2227430]: the “%Inh” value stood at 0% in the assay on PRKCI; 18% with PRKCQ; 0% in the assay with PRKD1; 0% with PRKD2; 13% with PRKD3; 0% in the assay with PRKG1. Also, the “%Inh” value in the assay on PRKG2 is recorded as 75%; in the assay on PRKR, 0%; with PRKX, 1%; in the assay with PRP4, 46%; in the assay on PYK2 it was 20%; with QSK, 0%. In addition, the “%Inh” value with RAF1 amounted to 0%; with RET it was 0%; in the assay on RIOK1, 48%; in the assay on RIOK2, 2%; in the assay with RIOK3, 56%; with RIPK1, 0%. Also, the “%Inh” value with RIPK2 came out at 0%; in the assay on RIPK4 it was 11%.
For `O=c1cc(N2CCOCC2)nc2n(Cc3cccc4ccccc34)ccn12` [GSK2333389], the “%Inh” value in the assay on PRKCI is given as 7%; in the assay with PRKCQ, 0%; in the assay on PRKD1, 0%; in the assay with PRKD2, 0%; with PRKD3, 23%; with PRKG1, 10%. The “%Inh” value in the assay on PRKG2 amounted to 0%; with PRKR, 0%; with PRKX, 26%; in the assay on PRP4, 2%; in the assay with PYK2, 17%; with QSK, 7%. Also, the “%Inh” value in the assay with RAF1 came to 0%; in the assay on RET, 80%; in the assay on RIOK1, 8%; with RIOK2, 47%; in the assay with RIOK3 it was 0%; with RIPK1, 0%. Also, the “%Inh” value in the assay on RIPK2 and in the assay with RIPK4 was 0% each time.
With `Cc1nnc(-c2ccc3occ(-c4ccc(C(C)O)cc4)c3c2)o1` (centres unmarked), the “%Inh” value came out at 12% with PRKCI; 5% in the assay with PRKCQ; 11% with PRKD1; 20% in the assay on PRKD2; 0% in the assay with PRKD3; 10% in the assay with PRKG1. The “%Inh” value with PRKG2 amounted to 34%; in the assay with PRKR it was 0%; in the assay with PRKX, 0%; in the assay on PRP4 it was 0%; with PYK2, 2%; with QSK it was 5%. Also, the “%Inh” value is recorded as 100% with RAF1; 11% with RET; 0% in the assay with RIOK1; 36% with RIOK2; 0% in the assay on RIOK3; 1% in the assay with RIPK1. Besides, the “%Inh” value with RIPK2 is recorded as 20%; with RIPK4, 0%.
For `COc1ccc(Nc2nccc(N3CCC(NC(=O)Nc4cc(C)ccc4C)C3)n2)cc1` (centres unmarked) [GSK1379741], the “%Inh” value in the assay on PRKCI is listed as 7%; with PRKCQ it was 22%; with PRKD1, 0%; with PRKD2, 0%; in the assay with PRKD3, 4%; in the assay with PRKG1, 0%. In addition, the “%Inh” value in the assay on PRKG2 is 0%; in the assay with PRKR, 0%; with PRKX, 6%; with PRP4 it was 22%; in the assay with PYK2, 7%; in the assay on QSK, 1%. Moreover, the “%Inh” value in the assay on RAF1 is 13%; in the assay on RET, 52%; with RIOK1, 25%; in the assay on RIOK2, 0%; in the assay with RIOK3 it was 0%; in the assay on RIPK1, 0%. In addition, the “%Inh” value in the assay on RIPK2 is 14%; with RIPK4, 8%.
As for `COC(=O)Nc1nc2cc(Oc3ccc(NC(=O)Nc4cc(F)ccc4F)cc3)ccc2[nH]1.Cl` [GW701424], the “%Inh” value with PRKCI came to 0%; in the assay on PRKCQ it was 0%; in the assay with PRKD1, 0%; in the assay with PRKD2 it was 0%; in the assay with PRKD3 it was 6%; with PRKG1, 0%. Also, the “%Inh” value is reported as 0% with PRKG2; 0% with PRKR; 0% in the assay with PRKX; 62% in the assay with PRP4; 0% in the assay with PYK2; 0% in the assay on QSK. The “%Inh” value in the assay with RAF1 was found to be 89%; in the assay with RET it was 95.1%; in the assay with RIOK1, 0%; in the assay with RIOK2, 0%; in the assay on RIOK3, 0%; with RIPK1 it was 0%. The “%Inh” value with RIPK2 stood at 38%; in the assay on RIPK4, 8%.
Regarding `O=C(NCCCN1CCOCC1)c1cccc(Nc2nccc(Nc3ccc(Oc4ccccc4)cc3)n2)c1` [GW663929], the “%Inh” value with PRKCI worked out at 12%; with PRKCQ, 0%; in the assay on PRKD1, 13%; in the assay on PRKD2, 25%; in the assay on PRKD3, 17%; with PRKG1, 0%. For the same compound, the “%Inh” value stood at 5% in the assay with PRKG2; 20% in the assay with PRKR; 17% with PRKX; 21% in the assay on PRP4; 0% with PYK2; 0% in the assay on QSK. The “%Inh” value is recorded as 0% in the assay on RAF1; 17% in the assay on RET; 31% in the assay with RIOK1; 23% with RIOK2; 36% with RIOK3; 24% in the assay on RIPK1. Besides, the “%Inh” value amounted to 100% in the assay on RIPK2 and 29% in the assay with RIPK4.
On to `CCn1cnc2c(N)ncnc21` [GW345098], for which the “%Inh” value in the assay on PRKCI is recorded as 13%; in the assay on PRKCQ, 0%; in the assay with PRKD1, 9%; in the assay with PRKD2, 0%; in the assay on PRKD3, 23%; with PRKG1, 13%. Besides, the “%Inh” value with PRKG2 was determined as 0%; in the assay with PRKR it was 0%; in the assay with PRKX, 0%; in the assay on PRP4, 1%; in the assay with PYK2 it was 8%; in the assay on QSK, 13%. For the same compound, the “%Inh” value in the assay on RAF1 turned out to be 3%; with RET it was 0%; with RIOK1, 30%; in the assay with RIOK2, 6%; in the assay on RIOK3, 8%; in the assay with RIPK1 it was 11%. Further, the figures for the “%Inh” value in the assay with RIPK2 and in the assay with RIPK4 were 1% and 6%, respectively.
